Results from PubChem BioAssay (NCATS).
“And” between values parts separate entries of the source, which are not always exact repeats. Identical values can stand only once. Results filed as inconclusive are left out. The source made the active and inactive calls. Unless noted, calls follow the shape of the dose curve; as a rule, active = well fitted curve in the direction sought with a large enough effect; inconclusive = small, poorly fitted or top-dose-only effect, or another doubt; inactive = no such curve, though single readings can be large; an effect the other way counts as inactive or inconclusive.

Assays:
[1] = Cell Viability - SH-SY5Y (AID 544); details: SH-SY5Y neuroblastoma cell viability; viability change, negative = cytotoxic: at 92.2 µM (top of the series); also: nearly all actives have a fitted effect of over 55% in size; also: potency is read from the fitted curve at half-maximal effect;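 as to viability change, negative = cytotoxic: 0% = DMSO alone and -100% = 100 µM tamoxifen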
Method in brief: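 Luminescent ATP read-out (CellTiter-Glo) measures loss of viable SH-SY5Y neuroblastoma cells after 40 hr compound exposure at 37 °C. AC50 values derive from standard Hill modelling of qHTS concentration-response data.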

[2] = Cell Viability - LYMP2-004 (AID 966); also: nearly all actives have a fitted effect of over 65% in size; also: potency is read from the fitted curve at half-maximal effect;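 as to activity change, negative = cytotoxicity: plate controls were DMSO only for no effect and tetraoctylammonium bromide control for full effect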
Method in brief: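 Cells seeded 2500/well, rested 5 hr at 37 C, dosed across a concentration series, incubated 24 hr at 37 C, then CellTiter-Glo added for 30 min at room temperature and luminescence read. Hill fitting gave AC50.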

[3] = Cell Viability - LYMP2-011 (AID 969);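 also: cells exposed to compound for 24 hours; 0% = DMSO only and full inhibition = 92 µM tetraoctylammonium bromide; nearly all actives have a fitted effect of over 60% in size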
Method in brief: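 2500 cells/well, 5 hr 37 C; compound added, 24 hr 37 C; CellTiter-Glo 30 min RT; luminescence. qHTS concentration-response, Hill-equation AC50. Tetraoctylammonium bromide positive control.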

[4] = Cell Viability - LYMP2-007 (AID 979);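 also: cells exposed to compound for 24 h before reading; nearly all actives have a fitted effect of over 60% in size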; also: potency is read from the fitted curve at half-maximal effect;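 as to activity change, negative = cytotoxicity: 0% = DMSO only and the negative end = 92 µM tetraoctylammonium bromide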
Method in brief: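 Luminescent ATP signal (CellTiter-Glo) serves as the viability read-out after 24 hr compound treatment of lymphoblastoid cells in complete medium at 37 C. Concentration-response data were fitted to the Hill equation to give AC50 values.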

[5] = Cell Viability - LYMP2-008 (AID 980); also: % is scaled to controls: 0 for no effect and ±100 for the full control effect; nearly all actives have a fitted effect of over 60% in size
Method in brief: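 qHTS, human lymphoblastoid line, 2500 cells/well; 5 hr preincubation, 24 hr compound, 37 C. CellTiter-Glo ATP luminescence. AC50 via Hill equation. Tetraoctylammonium bromide positive control.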

[6] = biological target: Bile acid receptor (Homo sapiens) (UniProt Q96RI1); assay: qHTS assay for small molecule antagonists of farnesoid X receptor signaling (AID 588526; calls by dose curve; also: % is scaled to controls: 0 for no effect and ±100 for the full control effect)
Sequence of Bile acid receptor (Homo sapiens) (Q96RI1 whole entry, looked up): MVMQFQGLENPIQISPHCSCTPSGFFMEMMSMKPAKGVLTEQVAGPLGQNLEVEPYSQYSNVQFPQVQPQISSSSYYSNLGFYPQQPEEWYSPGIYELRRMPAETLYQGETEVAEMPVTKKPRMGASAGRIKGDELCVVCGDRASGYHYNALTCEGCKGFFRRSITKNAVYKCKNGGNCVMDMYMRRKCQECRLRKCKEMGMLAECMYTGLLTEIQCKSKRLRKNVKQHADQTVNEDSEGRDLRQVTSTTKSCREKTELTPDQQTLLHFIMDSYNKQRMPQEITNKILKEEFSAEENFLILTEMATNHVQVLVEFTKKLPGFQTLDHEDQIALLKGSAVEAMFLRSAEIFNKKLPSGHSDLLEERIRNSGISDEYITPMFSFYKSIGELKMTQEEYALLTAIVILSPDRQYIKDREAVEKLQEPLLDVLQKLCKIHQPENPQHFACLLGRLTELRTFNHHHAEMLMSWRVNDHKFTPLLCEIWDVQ
Method in brief: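 Concentration-response titrations were fitted to the Hill equation for half-maximal inhibition and maximal response, with data normalised to 50 uM chenodeoxycholic acid and DMSO control wells. Cells: FXR-UAS-bla HEK293T, dialyzed FBS.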

[7] = biological target: Peroxisome proliferator-activated receptor gamma (Homo sapiens) (UniProt P37231); assay: qHTS assay for small molecule antagonists of peroxisome proliferator-activated receptor gamma signaling (AID 588537; active = well fitted inhibition curve with a large enough effect in the signal ratio, with a control signal flat, not every such curve was filed as active; the % refers to the signal ratio; also: potency is read from the fitted curve at half-maximal effect)
Sequence of Peroxisome proliferator-activated receptor gamma (Homo sapiens) (P37231 whole entry, looked up): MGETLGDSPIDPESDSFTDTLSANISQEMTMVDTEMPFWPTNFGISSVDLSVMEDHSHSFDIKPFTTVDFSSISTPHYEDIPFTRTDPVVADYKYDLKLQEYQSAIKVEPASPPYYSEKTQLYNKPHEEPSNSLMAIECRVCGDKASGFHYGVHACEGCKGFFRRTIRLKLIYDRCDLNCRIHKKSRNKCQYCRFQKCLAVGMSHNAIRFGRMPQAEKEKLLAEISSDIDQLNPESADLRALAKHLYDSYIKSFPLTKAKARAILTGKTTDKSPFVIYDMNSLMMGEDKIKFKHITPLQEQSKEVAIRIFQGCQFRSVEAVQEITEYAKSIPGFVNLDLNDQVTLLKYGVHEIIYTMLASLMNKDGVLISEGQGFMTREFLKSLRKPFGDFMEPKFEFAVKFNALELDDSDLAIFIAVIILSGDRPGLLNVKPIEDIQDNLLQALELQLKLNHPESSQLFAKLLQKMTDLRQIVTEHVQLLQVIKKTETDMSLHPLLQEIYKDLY
Method in brief: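 We seeded GeneBLAzer HEK293 reporter cells at 3000 per well, allowed 6-6.5 h attachment at 37 C, then co-treated with test compound titrations and 50 nM rosiglitazone overnight (16 h). Inhibition was quantified from 460/530 nm emission ratios.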

[8] = biological target: Vitamin D3 receptor (Homo sapiens) (UniProt P11473); assay: qHTS assay for small molecule agonists of vitamin D receptor signaling (AID 588543; calls by dose curve; also: potency is read from the fitted curve at half-maximal effect;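 as to activation: 0% = DMSO basal and 100% = reference agonist control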)
Sequence of Vitamin D3 receptor (Homo sapiens) (P11473 whole entry, looked up): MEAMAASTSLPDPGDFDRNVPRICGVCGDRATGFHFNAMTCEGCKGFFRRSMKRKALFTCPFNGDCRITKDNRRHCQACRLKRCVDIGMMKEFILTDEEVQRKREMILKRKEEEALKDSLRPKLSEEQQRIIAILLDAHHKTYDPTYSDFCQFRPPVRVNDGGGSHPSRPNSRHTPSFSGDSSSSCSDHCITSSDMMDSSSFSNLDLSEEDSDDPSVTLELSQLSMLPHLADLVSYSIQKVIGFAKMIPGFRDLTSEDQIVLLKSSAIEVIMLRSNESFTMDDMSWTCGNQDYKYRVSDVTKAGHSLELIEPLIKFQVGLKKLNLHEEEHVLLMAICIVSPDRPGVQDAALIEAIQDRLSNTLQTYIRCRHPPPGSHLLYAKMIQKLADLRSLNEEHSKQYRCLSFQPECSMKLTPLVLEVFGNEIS
Method in brief: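 Agonist-mode beta-lactamase reporter: HEK293T VDR-UAS-bla cells in charcoal-stripped 2% FBS, compound series 16 h 37 C, CCF4 2 h RT. EC50 from Hill fit, scaled against DMSO and 50 nM calcitriol control.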

[9] = biological target: Retinoic acid receptor RXR-alpha (Homo sapiens) (UniProt P19793); assay: qHTS assay for small molecule agonists of retinoid X receptor alpha signaling (AID 588544; calls by dose curve;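 also: 0% = DMSO basal wells and 100% = reference agonist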)
Sequence of Retinoic acid receptor RXR-alpha (Homo sapiens) (P19793 whole entry, looked up): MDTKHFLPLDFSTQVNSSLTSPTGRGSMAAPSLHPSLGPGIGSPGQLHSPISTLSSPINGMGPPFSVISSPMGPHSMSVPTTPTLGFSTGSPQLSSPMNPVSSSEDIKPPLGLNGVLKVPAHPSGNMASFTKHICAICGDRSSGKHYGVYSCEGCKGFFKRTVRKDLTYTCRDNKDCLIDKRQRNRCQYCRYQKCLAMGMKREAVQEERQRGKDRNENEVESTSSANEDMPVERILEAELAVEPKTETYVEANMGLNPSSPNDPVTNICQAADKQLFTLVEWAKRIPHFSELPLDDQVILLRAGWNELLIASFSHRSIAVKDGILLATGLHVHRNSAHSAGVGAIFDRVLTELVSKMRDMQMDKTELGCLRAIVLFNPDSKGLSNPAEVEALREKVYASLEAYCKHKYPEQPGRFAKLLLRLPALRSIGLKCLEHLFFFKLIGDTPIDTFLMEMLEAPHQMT

[10] = qHTS assay for small molecule activators of the p53 signaling pathway (AID 651743; active = well fitted activation curve with a large enough effect in the signal ratio, not every such curve was filed as active; the % refers to the signal ratio; also: potency is read from the fitted curve at half-maximal effect; as to activation: % of control where 0% means no effect); details: HCT-116 p53RE-bla, beta-lactamase FRET ratio, 16 h; activation: stronger effect = higher value
Method in brief: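 Cell-based beta-lactamase reporter (p53 response elements, HCT-116 background). After a 5-hour preincubation, cells received compound for 16 hours at 37 C; substrate development ran 2 hours at room temperature.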

[11] = Cell Viability - N2a (AID 540); details: N2a mouse neuroblastoma cell viability; activity change, negative = cytotoxicity: at 92.2 µM (top of the series);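 also: cells exposed to compound for 40 h at 37 °C; nearly all actives have a fitted effect of over 45% in size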; also: potency is read from the fitted curve at half-maximal effect;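 as to activity change, negative = cytotoxicity: plate controls were DMSO alone for no effect and tamoxifen control for full effect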
Method in brief: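 Luminescent ATP signal (CellTiter-Glo, 20 min at room temperature) served as the viability read-out after N2a cells were treated with compounds for 40 hours at 37 °C. Concentration-response data were fitted to the Hill equation for AC50.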

[12] = Cell Viability - H-4-II-E (AID 543); also: nearly all actives have a fitted effect of over 35% in size; also: potency is read from the fitted curve at half-maximal effect
Method in brief: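 Luminescent ATP signal (CellTiter-Glo) served as the viability read-out, with cytotoxicity seen as a concentration-dependent ATP drop. Cells were treated for 40 hours in complete medium. AC50 values derive from Hill-equation modelling.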

[13] = qHTS assay to identify small molecules that stimulate interleukin-8 (IL-8) secretion (AID 651758; active = well fitted activation curve with a large enough effect in the signal ratio; the % refers to the signal ratio; also: potency is read from the fitted curve at half-maximal effect)
Method in brief: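 THP-1, 2000 cells/well; cpd 16 h, 37 C; add cryptate + XL665 anti-IL-8 Abs; RT 1-3 h; TR-FRET read.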

[14] = qHTS assay for small molecule agonists of the antioxidant response element (ARE) signaling pathway measured by Nrf2-dependant transcriptional activity (AID 720636; active = well fitted curve in the direction sought with a large enough effect in the repeat runs; an effect the other way counts as inactive or inconclusive; also: potency is read from the fitted curve at half-maximal effect;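 as to activation: HepG2 cells with an ARE-driven luciferase reporter; % of control where 0% means no effect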)
Method in brief: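 Reporter gene assay, HepG2 ARE-luc: 16 hr compound, 37 C, 5% CO2; read-out luciferase luminescence.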

[15] = biological target: Mitogen-activated protein kinase 10 (Mus musculus) (UniProt Q61831); assay: JNK3 AlphaScreen Assay (AID 530; active = well fitted curve in either direction with a large enough effect, not every such curve was filed as active;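 also: kinase came from lysate of stimulated human HepG2 cells; signal reports phosphorylation of biotinylated GST-cJun 1-79 at Ser73 with 10 µM ATP; % is scaled to controls: 0 for no effect and ±100 for the full control effect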)
Method in brief: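 Inhibitors reduce antibody binding to phosphorylated biotin-cJun, lowering AlphaScreen luminescence. Lysates from HepG2 cells pre-activated by IL-1beta plus TNF-alpha supplied JNK3; compounds were titrated.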

[16] = qHTS assay for small molecule antagonists of peroxisome proliferator-activated receptor delta signaling (AID 588535); details: HEK293T PPARd-UAS-bla, beta-lactamase FRET ratio, 18 h; 460 nm channel;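 also: cells co-treated with a PPAR-delta agonist as stimulator during compound exposure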
Method in brief: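 Reporter: UAS-bla under PPAR-delta response element, HEK293T host. Medium: 2% charcoal/dextran FBS. Dosing: titration, 18 hrs, 37 C. Detection: CCF4, 2 hrs RT, 405 ex/460 and 530 em.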

[17] = Cell Viability - LYMP2-001 (AID 921); also: nearly all actives have a fitted effect of over 70% in size; also: potency is read from the fitted curve at half-maximal effect
Method in brief: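 Cellular ATP loss read by luciferase luminescence after 24 h compound exposure at 37 C in complete medium. LYMP2-001 lymphoblastoid cells, 2500/well; qHTS concentration-response data fitted with Hill equation for AC50.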

[18] = biological target: Peroxisome proliferator-activated receptor gamma (Homo sapiens) (UniProt P37231); assay: qHTS assay for small molecule agonists of peroxisome proliferator-activated receptor gamma signaling (AID 588536; active = well fitted curve in the direction sought with a large enough effect in the signal ratio, with a control signal flat, not every such curve was filed as active; the % refers to the signal ratio;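 also: 0% = DMSO basal wells and 100% = rosiglitazone at 2 µM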)
Method in brief: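 Ratiometric blue/green fluorescence (405 nm excitation; 460 and 530 nm emission) from CCF4-loaded HEK293 reporter cells serves as signal. Exposure to test compounds lasts 16 h at 37 C in medium containing 1% charcoal/dextran-treated serum.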

[19] = biological target: Tumor necrosis factor (Homo sapiens) (UniProt P01375); assay: qHTS assay to identify small molecules that stimulate Tumor Necrosis Factor-alpha (TNF-alpha) secretion (AID 651757; active = well fitted curve in the direction sought with a large enough effect in the signal ratio; the % refers to the signal ratio; also: 0% is about no effect)
Sequence of Tumor necrosis factor (Homo sapiens) (P01375 whole entry, looked up): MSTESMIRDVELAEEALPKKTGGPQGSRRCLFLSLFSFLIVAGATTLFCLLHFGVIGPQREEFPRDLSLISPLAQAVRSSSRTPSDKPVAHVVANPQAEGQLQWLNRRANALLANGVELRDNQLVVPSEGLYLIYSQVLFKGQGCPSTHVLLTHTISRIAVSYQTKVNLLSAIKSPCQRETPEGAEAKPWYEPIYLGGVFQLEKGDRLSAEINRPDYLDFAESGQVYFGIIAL
Method in brief: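 Read-out is HTRF, a TR-FRET sandwich of cryptate- and XL665-labeled anti-TNF-alpha antibodies detecting cytokine secreted by THP-1 cells. Cells had been incubated with test compounds at 37 C for 17 hrs beforehand.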

Cc1cc2nc(N)sc2cc1C
inactive: Potency [1] | Potency [2] | Potency [3] | Potency [4] | Potency [5] | Potency [6] | Potency [7] | Potency [8] | Potency [9] | activation [10] -2.08%

CCN(CC)c1ccc(N)cc1
inactive: activation [10] 11.7%
active: activity change, negative = cytotoxicity [11] -118% | Potency [12] 79.4 µM | Potency [13] 37.6 µM

Cc1c2ccccc2c(C)c2c1ccc1ccccc12
inactive: activity change, negative = cytotoxicity [11] -25% | Potency [12] | Potency [2] | Potency [4] | Potency [6] | Potency [14]
active: Potency [10] 44.7 µM

CN(C)c1ccc(C(=N)c2ccc(N(C)C)cc2)cc1
inactive: Potency [15] | Potency [8] | activation [10] 11.1%
active: Potency [12] 12.6 µM | Potency [1] 10 µM | Potency [7] 14.1 µM | Potency [13] 66.8 µM

Cc1cc(-c2ccc(N=Nc3cc(S(=O)(=O)O)c4ccccc4c3N)c(C)c2)ccc1N=Nc1cc(S(=O)(=O)O)c2ccccc2c1N
-39.2%: max response [16]
inactive: Potency [2] | Potency [14]

Oc1ccc(O)c2c(O)cccc12
inactive: Potency [15] | activity change, negative = cytotoxicity [11] -30.1% | Potency [8] | Potency [9] | activation [10] -2.36%
active: Potency [2] 50.1 µM | Potency [13] 75 µM

CCN(CC)c1ccc2c(C)cc(=O)oc2c1
inactive: Potency [1] | Potency [2] | Potency [4] | Potency [5] | Potency [7] | Potency [14]
active: Potency [8] 44.7 µM

S=C(NC1CCCCC1)NC1CCCCC1
inactive: Potency [15] | Potency [1] | Potency [17] | Potency [2] | Potency [4] | Potency [5] | Potency [7] | Potency [14]
-15.4%: max response [16]

O=C=Nc1ccc(Cl)c(Cl)c1
active: Potency [11] 31.6 µM
inactive: Potency [8] | Potency [14]

c1ccc(Nc2cccc3ccccc23)cc1
27.2% and -10.4%: max response [16]
inactive: Potency [1] | Potency [3] | Potency [4] | Potency [5] | Potency [9] | activation [10] -1.55% and -1.95%

Nc1ccc(N)c(Cl)c1
inactive: Potency [15] | activity change, negative = cytotoxicity [11] 3.89% | Potency [2]
-6.58%: max response [16]

CCCCC(CC)COP(=O)(OCC(CC)CCCC)OCC(CC)CCCC (configuration not stated)
38.7%: max response [16]
inactive: Potency [15] | Potency [12] | Potency [2] | Potency [5] | outcome [18] | Potency [7] | Potency [9] | Potency [19] | Potency [14]

Cc1ccc(O)c(N)c1
active: Potency [17] 50.1 µM | Potency [4] 50.1 µM
inactive: Potency [15] | Potency [6] | Potency [9]
-35.8%: max response [16]

O=[N+]([O-])c1cc(Cl)c(Cl)c(Cl)c1Cl
active: Potency [1] 31.6 µM | Potency [14] 37.6 µM
inactive: Potency [15] | activity change, negative = cytotoxicity [11] -28% | activation [10] 0.035% | Potency [19]
8.11%: max response [16]

Nc1ccc2c(c1)C(=O)c1ccccc1C2=O
inactive: activity change, negative = cytotoxicity [11] -27.2% | Potency [4] | Potency [5] | Potency [9] | activation [10] 2.17% and 5.16%
-6.52%: max response [16]
